Test systems include SR leukemia; RPMI-8226 leukemia; OVCAR-8 ovarian; OVCAR-5 ovarian; OVCAR-4 ovarian; SK-OV-3 ovarian; IGROV1 ovarian; OVCAR-3 ovarian; HS 578T breast; NCI/ADR-RES ovarian.
Holding throughout (experiment): NCI-60 one-dose screen, 48 h (100 = growth as untreated, 0 = no growth, -100 = all killed)
Conditions in all cases: 10 µM unless noted

Compounds without any hit were thinned out: in the full panel of roughly 83,000, 20% have a hit.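 Single-dose data. Exposure time 48 hours. Values below 10 considered active.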 Values without a mark were called inactive. The source made the active and inactive calls.

For `CCCCCCCCCCOC(C)=O`, the growth in the test with SR leukemia is 98.6%; with RPMI-8226 leukemia, 99.1%; in the test with OVCAR-8 ovarian it was 101%; in the test with OVCAR-5 ovarian, 101%; in the test with OVCAR-4 ovarian it was 103%; in the test with SK-OV-3 ovarian, 110%. The growth was 96.2% in the test with IGROV1 ovarian, 110% with OVCAR-3 ovarian, 101% in the test with HS 578T breast and 111% in the test with NCI/ADR-RES ovarian.

Turning to `CC(=O)N1N=C(c2ccc(Nc3ccnc4cc(Cl)ccc34)cc2)CC1c1ccc(Cl)cc1` (stereo not given), the growth with SR leukemia is 2.79% (active); in the test with RPMI-8226 leukemia, 22.3%; with OVCAR-8 ovarian, 66.9%; with OVCAR-5 ovarian it was 87.9%; in the test on OVCAR-4 ovarian it was 45.2%; with SK-OV-3 ovarian it was 68.1%. The growth is 51.1% in the test on IGROV1 ovarian, 29.2% in the test with OVCAR-3 ovarian, 41% in the test with HS 578T breast and 22.9% in the test with NCI/ADR-RES ovarian.

`Nc1nc(SCc2cccnc2)c2ncn(C3OC(CO)C(O)C3O)c2n1` (stereo not given): the growth in the test with SR leukemia was 118%; in the test on RPMI-8226 leukemia it was 115%; in the test with OVCAR-8 ovarian, 97.1%; in the test with OVCAR-5 ovarian, 90.1%; in the test on OVCAR-4 ovarian, 112%; with SK-OV-3 ovarian it was 107%. The growth in the test with IGROV1 ovarian was 98.6%; with OVCAR-3 ovarian, 99.9%; in the test on HS 578T breast, 109%; in the test with NCI/ADR-RES ovarian it was 102%.

On to `N#Cc1c(-c2ccccc2)cc(-c2ccccc2)n(CC(=O)O)c1=O`, for which the growth in the test on SR leukemia is 25%; in the test on RPMI-8226 leukemia, 50.4%; in the test on OVCAR-8 ovarian it was 57.1%; in the test with OVCAR-5 ovarian, 94.4%; with OVCAR-4 ovarian, 93%; in the test with SK-OV-3 ovarian, 99.9%. The growth in the test on IGROV1 ovarian was 61.4%; with OVCAR-3 ovarian, 17.7%; in the test on HS 578T breast, 51.6%; in the test on NCI/ADR-RES ovarian, 26.2%.

With `CC(C)Sc1nc(-c2ccc(Br)cc2)c(C#N)c(N2CCCCC2)n1`, the growth was 106% in the test on SR leukemia; 98.8% in the test with RPMI-8226 leukemia; 98.6% in the test on OVCAR-8 ovarian; 88.7% in the test on OVCAR-5 ovarian; 95.1% with OVCAR-4 ovarian; 110% in the test with SK-OV-3 ovarian. For the same compound, the growth in the test on IGROV1 ovarian was 104%; in the test on OVCAR-3 ovarian, 104%; in the test with HS 578T breast, 107%; with NCI/ADR-RES ovarian, 102%.

In the case of `Nc1nc2c(c(=O)[nH]1)C1(C(=O)Nc3ccccc31)c1c(nc(N)[nH]c1=O)N2`, the growth in the test with SR leukemia was 111%; in the test on RPMI-8226 leukemia, 96.2%; with OVCAR-8 ovarian it was 114%; with OVCAR-5 ovarian it was 112%; in the test on OVCAR-4 ovarian it was 102%; with SK-OV-3 ovarian, 108%. Also, the growth in the test on IGROV1 ovarian is 101%; in the test with OVCAR-3 ovarian, 103%; with HS 578T breast it was 110%; in the test with NCI/ADR-RES ovarian it was 102%.

Regarding `Nc1c(C(=O)Nc2cccc(Cl)c2)sc2nc3c(cc12)C(O)CCC3` (stereo not given), the growth in the test with SR leukemia is 8.19% (active); with RPMI-8226 leukemia, 6.38% (active); in the test on OVCAR-8 ovarian, 36.8%; with OVCAR-5 ovarian, 51.2%; in the test on OVCAR-4 ovarian, 52.7%; in the test with SK-OV-3 ovarian, 35.4%. Moreover, the growth in the test on IGROV1 ovarian was 31.1%; in the test on OVCAR-3 ovarian, -33.4% (active); with HS 578T breast, 24.5%; with NCI/ADR-RES ovarian it was 8.73% (active).

For the compound `COc1cccc(/C=N/Nc2nc3ccccc3s2)c1OC`, the growth with SR leukemia was 45.9%; in the test with RPMI-8226 leukemia, 74.8%; in the test on OVCAR-8 ovarian it was 76.5%; with OVCAR-5 ovarian, 97.7%; in the test with OVCAR-4 ovarian it was 92.2%; in the test on SK-OV-3 ovarian, 78.5%. Moreover, the growth with IGROV1 ovarian is 81.9%; in the test with OVCAR-3 ovarian, 98.3%; in the test with HS 578T breast, 97.9%; in the test on NCI/ADR-RES ovarian it was 91.7%.

Take `CC(=O)OCC(=O)[C@@]1(O)CC[C@H]2[C@@H]3CCC4=CC(=O)CC[C@]4(C)[C@@]3(F)[C@@H](O)C[C@@]21C`: the growth in the test with SR leukemia was 99.8%; with RPMI-8226 leukemia, 62.5%; in the test on OVCAR-8 ovarian, 93.8%; in the test on OVCAR-5 ovarian, 80.2%; in the test on OVCAR-4 ovarian it was 105%; with SK-OV-3 ovarian, 63.7%. Moreover, the growth in the test on IGROV1 ovarian is 116%; in the test with OVCAR-3 ovarian it was 106%; in the test on HS 578T breast, 112%; with NCI/ADR-RES ovarian, 89.6%.

Regarding `O=C(NC1CCCCC1)c1ccc(Nc2ncnc3c2cnn3-c2ccccc2)cc1`, the growth with SR leukemia was 67.5%; in the test with RPMI-8226 leukemia, 89.5%; in the test on OVCAR-8 ovarian it was 21.6%; with OVCAR-5 ovarian, 80.3%; in the test with OVCAR-4 ovarian, 30.3%; in the test with SK-OV-3 ovarian it was 54%. Besides, the growth with IGROV1 ovarian was 71.1%; in the test with OVCAR-3 ovarian it was 87.4%; in the test on HS 578T breast, 0.218% (active); in the test with NCI/ADR-RES ovarian, 74.2%.

As for `CSc1nc(N)c2c(n1)N(C)C=NS2(=O)=O`, the growth in the test on SR leukemia is 102%; in the test with RPMI-8226 leukemia it was 103%; in the test on OVCAR-8 ovarian it was 102%; in the test on OVCAR-5 ovarian, 93.7%; with OVCAR-4 ovarian, 108%; in the test with SK-OV-3 ovarian, 117%. The growth in the test on IGROV1 ovarian is 119%; with OVCAR-3 ovarian, 122%; with HS 578T breast it was 118%; in the test on NCI/ADR-RES ovarian, 103%.

`O=CNc1ccc2c(c1)Cc1cc([N+](=O)[O-])ccc1-2`: the growth is 31.6% in the test with SR leukemia; 35.6% in the test with RPMI-8226 leukemia; 41.3% in the test with OVCAR-8 ovarian; 36.2% with OVCAR-5 ovarian; 74.5% in the test with OVCAR-4 ovarian; 12.8% with SK-OV-3 ovarian. Besides, the growth is 30.7% in the test on IGROV1 ovarian, 16.1% with OVCAR-3 ovarian, 40.1% with HS 578T breast and 3.1% (active) with NCI/ADR-RES ovarian.

For the compound `CC(=O)[C@H]1CC[C@H]2[C@@H]3C[C@H](C)C4=CC(=O)CC[C@]4(C)[C@H]3C(=O)C[C@]12C`, the growth was 97.5% in the test with SR leukemia; 97.3% with RPMI-8226 leukemia; 101% in the test with OVCAR-8 ovarian; 103% in the test on OVCAR-5 ovarian; 102% in the test on OVCAR-4 ovarian; 98% with SK-OV-3 ovarian. Also, the growth with IGROV1 ovarian was 98.6%; in the test with OVCAR-3 ovarian, 110%; in the test on HS 578T breast, 103%; with NCI/ADR-RES ovarian, 98.7%.
